In PubChem BioAssay (NCATS) one finds outcome data, which are given here for 37 compounds.

Structures are written as SMILES. Results filed as inconclusive are left out. Calls of active or inactive are those of the source. Calls follow the shape of the dose curve; as a rule, active = well fitted inhibition curve with a large enough effect; inconclusive = small, poorly fitted or top-dose-only effect; inactive = flat fitted curve, though single readings scatter. Bridge positions count the residues as written; N and C are the ends. Square brackets hold non-standard residues; d marks the D form. Peptide text beside a SMILES is read from it. hArg = N=C(N)NCCCC[C@H](N)C(=O)O; Mpa = O=C(O)CCS

This assay relates to CRL-7250. The assay can be described thus: qHTS assay to identify novel small-molecules to repurpose for Merkel cell carcinoma treatment (AID 1296009). Also: nearly all actives have a fitted effect of over 60% in size. The conditions noted are these: MCC and control cell lines, CellTiter-Glo viability, 72 h; at 44.8 µM (top of the series) unless noted. In a few lines:
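Cells were incubated with compound for 72 hr at 37 degree celsius before CellTiter-Glo addition. Luminescence was normalized with no-cell wells as full cytotoxicity and DMSO as baseline.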
Regarding `O=c1[nH]c(=O)c2ccccc2o1`, the result was inactive. For the compound `O=c1ccc2ccccc2o1`, the call was inactive. Take `CC1CCc2cc(F)cc3c(=O)c(C(=O)O)cn1c23` (configuration not stated): the compound was classed as inactive. For the compound `COC1=C(OC)C(=O)C(CCCCCCCCCCO)=C(C)C1=O`, the result was inactive. With `C[C@]12CC[C@@H]3c4ccc(O)cc4CC[C@H]3[C@@H]1CC[C@@H]2OC(=O)CCC1CCCC1` the entry was “inactive”; with `CC(C)(C)C(=O)C(Oc1ccc(Cl)cc1)n1ccnc1` (configuration not stated), “inactive”; with `COc1ccccc1OC(=O)Oc1ccccc1OC`, “inactive”.

As for `O=C1CC2(CCCC2)CC(=O)N1CCCCN1CCN(c2ncccn2)CC1`, the outcome was inactive. For `Cc1cc(O)c(C)c(C)c1O`, the compound was called inactive.

On to `CC(=O)OCC(=O)Nc1cc(C#N)cc(NC(=O)COC(C)=O)c1Cl`, for which the compound was called inactive. With `CC(C)NCC(O)COc1ccc(COCCOC(C)C)cc1` (configuration not stated) the entry was “inactive”. As for `CC(=O)[C@H]1CC[C@H]2[C@@H]3CC=C4C[C@@H](O)CC[C@]4(C)[C@H]3CC[C@]12C`, the entry is “inactive”; as for `CC(C)(C)c1ccc(C(=O)CCCCl)cc1`, “inactive”; as for `CCCCC1(COC(=O)CCC(=O)O)C(=O)N(c2ccccc2)N(c2ccccc2)C1=O`, “inactive”. As for `CCCc1ncc(C[n+]2ccccc2C)c(N)n1`, the entry is “inactive”. Consider `CC(C)C(=O)OCc1cccc(OC(=O)[C@@H]2N3C(=O)[C@@H](NC(=O)Cc4ccccc4)[C@H]3SC2(C)C)c1`, for which the compound was called inactive. As for `NC(=O)[C@@H]1CSSCCC(=O)N[C@@H](CCCCN=C(N)N)C(=O)NCC(=O)N[C@@H](CC(=O)O)C(=O)N[C@@H](Cc2c[nH]c3ccccc23)C(=O)N2CCC[C@H]2C(=O)N1` ([Mpa][hArg]GDWPC-NH2; disulfide 1-7), the entry is “inactive”. As for `Cc1cccc(N(C)C(=S)Oc2ccc3ccccc3c2)c1`, the entry is “inactive”; as for `O=C(CCCN1CCN(c2ccccn2)CC1)c1ccc(F)cc1`, “inactive”; as for `O=C(O)c1cn(C2CC2)c2cc(Cl)c(F)cc2c1=O`, “inactive”. Regarding `CCOc1ccccc1O[C@H](c1ccccc1)[C@H]1CNCCO1`, the outcome was inactive. In the case of `CN(C)CCCOC1(Cc2ccccc2)CCCCCC1`, the compound was classed as inactive. As for `CCN(CC)C(=O)N1CCN(C)CC1`, the entry is “inactive”; as for `N/C(=N\N=C\c1ccc(Cl)cc1)N/N=C/c1ccc(Cl)cc1`, “inactive”; as for `OC(CCN1CCCCC1)(c1ccccc1)c1ccccc1`, “inactive”. With `CCCc1cc(C(N)=S)ccn1` the entry was “inactive”; with `COc1cc2[nH]c(=O)[nH]c(=O)c2cc1OC`, “inactive”. As to `CN1CCC(OC(c2ccccc2)c2ccccc2)CC1`, the compound was called inactive.

As for `N[C@@H](Cc1c[nH]c2ccc(O)cc12)C(=O)O`, the outcome was inactive. On to `CCC(=O)O[C@]1(C(=O)COC)[C@@H](C)C[C@H]2[C@@H]3CCC4=CC(=O)C=C[C@]4(C)C3(F)[C@@H](O)C[C@@]21C` (some centres not stated), for which the compound was classed as inactive.

Consider `NC(N)=NCCC[C@H](N)C(=O)O`, for which the outcome is “inactive [at 4.96 µM]”. In the case of `Cc1nc2sccn2c(=O)c1CCN1CCC(=C(c2ccc(F)cc2)c2ccc(F)cc2)CC1`, the call was inactive. As to `COc1cccc(N(C)C(=S)Oc2ccc3c(c2)CCCC3)n1`, the result was inactive. In the case of `O=C(O)Cc1ccc2c(c1)C(=O)c1ccccc1CO2`, the call was inactive.

For `O=C(NCC1CN(c2ccc(N3CCOCC3=O)cc2)C(=O)O1)c1ccc(Cl)s1` (configuration not stated), the compound was called inactive.

Turning to `CCCCCCCCCCCCCCCCC(C(=O)O)C(O)(CC(=O)O)C(=O)O` (configuration not stated), the outcome was inactive. With `COc1ccccc1N1CCN(CCCNc2cc(=O)n(C)c(=O)n2C)CC1` the entry was “inactive”.
